High-throughput results: PubChem, National Center for Advancing Translational Sciences (NCATS)
Abeta yeast res: compounds reversing amyloid beta toxicity in yeast. yeast expressing A-beta42, growth rescue, OD600, 48 h; response scale: 0% DMSO, 100% iron-clioquinol control. Potency, µM (top dose mostly 46.1 µM), actives largely listed as activators. 0.063% of 410,000 active. AID 1347071; also: nearly all actives have a fitted effect of over 55% in size
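Growth rescue measured by 600 nm absorbance after 48 h yeast culture at 30 C with compound. Values normalized between DMSO and an equimolar ferric chloride plus clioquinol control.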
PTAP TSG101 blk: blocks PTAP/TSG101 interaction to inhibit HIV-1 budding | 340,000 tested, under 10 active | Potency, µM (highest dose often 115 µM), hits mostly inhibitors | AID 493005 | Fluorescence polarization, FITC-PTAP peptide / Tsg101 binding | Q99816; active = well fitted inhibition curve with a large enough effect in the main read-out, with a control signal flat, not every such curve was filed as active; inconclusive = small, poorly fitted or top-dose-only effect, or effect the other way, or a change in a side signal; inactive = no such curve, though single readings can be large or run the other way
Target sequence (Q99816 whole entry, looked up): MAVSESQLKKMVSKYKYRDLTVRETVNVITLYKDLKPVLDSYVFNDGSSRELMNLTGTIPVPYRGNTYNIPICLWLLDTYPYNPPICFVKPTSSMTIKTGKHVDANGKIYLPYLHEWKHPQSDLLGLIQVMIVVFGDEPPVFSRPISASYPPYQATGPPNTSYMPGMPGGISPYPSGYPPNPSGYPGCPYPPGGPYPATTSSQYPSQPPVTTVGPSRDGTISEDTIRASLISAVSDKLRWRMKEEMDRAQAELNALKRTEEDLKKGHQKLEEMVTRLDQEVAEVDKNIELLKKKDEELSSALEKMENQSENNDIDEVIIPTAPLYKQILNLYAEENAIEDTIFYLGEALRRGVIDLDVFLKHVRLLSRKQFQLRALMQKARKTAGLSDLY
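FP read-out: FITC-PTAP peptide, 50 nM final, binding Tsg101 binding domain, 10 uM final; 20 min, r.t.; 10 mM HEPES pH 7.5, 0.15 M NaCl, 0.01% Tween 20, 3 mM EDTA, 0.1 mM TCEP.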
FUS suppressor: suppressors of FUS proteinopathy in yeast. Potency, µM (doses to about 76.6 µM), actives largely listed as activators. S. cerevisiae FUS-expressing, growth rescue, OD600, 24 h. AID 1347120. 0.24% of 390,000 active; also: nearly all actives have a fitted effect of over 55% in size
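Cultures pregrown in 2.5% raffinose medium are shifted to minimal medium containing 2% galactose to express toxic FUS. Compounds are tested at several concentrations. After 24hr at 30C, growth is quantified at 600 nm absorbance.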
TDP-43 yeast inh: rescues yeast growth from TDP-43 toxicity; Potency, µM (highest dose often 46.1 µM), hits mostly activators; TDP-43 expressing yeast growth rescue, BacTiter-Glo, 24 h; 1.8% of 410,000 active; AID 652104; also: nearly all actives have a fitted effect of over 50% in size
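Luminescence from BacTiter-Glo reports growth of TDP-43-expressing yeast after 24 hr at 30 deg C with compound. Cells were raffinose-pregrown to mid-log, then seeded in galactose medium at OD600=0.02.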
aSyn rescue: rescues yeast growth from alpha-synuclein toxicity; Yeast expressing alpha-synuclein, growth rescue, BacTiter-Glo, 24 h; Potency, µM (series often up to 46.1 µM), most hits filed as activators; 0.14% of 370,000 active; AID 652106; also: nearly all actives have a fitted effect of over 65% in size
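Galactose-induced alpha-syn yeast (OD600=0.02, raffinose-pregrown) + pinned cpd, 24 hr, 30 deg C; growth by BacTiter-Glo luminescence. Growth restoration scores as activation.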
A number is an active result. Compounds with a hit are over-represented: about 2.1% of the library has one in this group of screens. Unless noted, calls follow the shape of the dose curve; as a rule, active = well fitted curve in the direction sought with a large enough effect; inconclusive = small, poorly fitted or top-dose-only effect, or another doubt; inactive = no such curve, though single readings can be large; an effect the other way counts as inactive or inconclusive.

CCOc1ccc(N2C(=O)CC(Sc3n[nH]c(-c4ccccc4)n3)C2=O)cc1 (configuration not stated) was read as Abeta yeast res inactive, PTAP TSG101 blk inactive, FUS suppressor inactive, TDP-43 yeast inh 3.55µM and aSyn rescue inactive.
For Cc1cccc(NC(=O)c2nc[nH]c2C(=O)N[C@@H](Cc2ccccc2)C(=O)OC(C)(C)C)c1 the results were Abeta yeast res inactive, PTAP TSG101 blk inconclusive, FUS suppressor inconclusive, TDP-43 yeast inh inactive and aSyn rescue inactive.
`CCOC(=O)N/N=C/c1cn(CCCOc2ccccc2)c2ccccc12` gave Abeta yeast res inactive, PTAP TSG101 blk inactive, FUS suppressor inactive, TDP-43 yeast inh 11µM and aSyn rescue inactive.
`O=S(=O)(c1c(Cl)sc(Cl)c1Br)N1CCCC1` gave Abeta yeast res inactive, PTAP TSG101 blk inactive, FUS suppressor inactive, TDP-43 yeast inh 11µM and aSyn rescue inactive.
`CCN(Cc1ccccc1)C(=O)c1nc(-c2cccc(F)c2)n2c1CCCCC2` gave Abeta yeast res inactive, FUS suppressor inactive and TDP-43 yeast inh inconclusive.
For c1ccc(-n2nnnc2-c2cccc3ccccc23)cc1 the results were Abeta yeast res inactive, PTAP TSG101 blk inactive, TDP-43 yeast inh 14µM and aSyn rescue inactive.
For Cc1ccc(C(=O)OCn2ncc(Cl)c(Cl)c2=O)cc1 the results were Abeta yeast res inactive, PTAP TSG101 blk inactive, FUS suppressor inactive, TDP-43 yeast inh 3.16µM and aSyn rescue inactive.
`CC(C)Cn1c(=S)[nH]c2ccccc2c1=O` gave Abeta yeast res inconclusive, PTAP TSG101 blk inactive, FUS suppressor inactive, TDP-43 yeast inh inactive and aSyn rescue inactive.
`Cc1nn(C)c(C)c1S(=O)(=O)N(CC(=O)NCCc1ccc(Cl)cc1)c1ccc(C(C)C)cc1` gave Abeta yeast res inactive, FUS suppressor inactive and TDP-43 yeast inh inactive.
`O=C(NCc1nc2ccccc2[nH]1)C1=C[C@H](C2CCCCC2)C[C@H](OCc2ccc(CO)cc2)O1` gave Abeta yeast res inactive, PTAP TSG101 blk inactive, FUS suppressor 20µM, TDP-43 yeast inh inactive and aSyn rescue inactive.
For CC(C)c1ccc(S(=O)(=O)NCc2ccc3c(c2)CCN3C(=O)c2ccccc2)cc1 the results were Abeta yeast res inactive, FUS suppressor inactive and TDP-43 yeast inh inactive.
O=[N+]([O-])c1ccc(-[n+]2ccc3ccccc3c2)c([N+](=O)[O-])c1 was read as Abeta yeast res inactive, PTAP TSG101 blk inactive, FUS suppressor inactive, TDP-43 yeast inh inconclusive and aSyn rescue inactive.
Screening CCc1ccccc1-n1c2c(cc(-c3nc(-c4ccc(Cl)cc4)cs3)c1=O)C(=O)CC(C)(C)C2 returned Abeta yeast res inactive, FUS suppressor inactive and TDP-43 yeast inh inactive.
For O[C@H]1C[C@H](c2ccc(Cl)cc2)N(CC2CCCCC2)C[C@@H]1n1cc(-c2ccc(F)cc2)nn1 the results were Abeta yeast res inconclusive, FUS suppressor inactive, TDP-43 yeast inh inactive and aSyn rescue inconclusive.
For CCc1nc2sc3ccccc3c(=O)c2c(=O)n1Cc1ccco1 the results were Abeta yeast res inactive, PTAP TSG101 blk inactive, FUS suppressor 32µM, TDP-43 yeast inh inactive and aSyn rescue inactive.
COc1ccc(NC(=O)c2ccco2)cc1NC(=O)c1cccc(OC(C)C)c1 was read as Abeta yeast res inactive, PTAP TSG101 blk inactive, FUS suppressor inactive, TDP-43 yeast inh 13µM and aSyn rescue inactive.
`COCCOC(=O)c1c(C)n(S(=O)(=O)c2ccc(C)cc2)c2ccc(NS(=O)(=O)c3ccc(C)cc3)cc12` gave Abeta yeast res inactive, FUS suppressor inactive and TDP-43 yeast inh inconclusive.
CC1C=Cc2ccccc2N1C(=O)c1ccccc1 (configuration not stated) was read as Abeta yeast res inactive, PTAP TSG101 blk inactive, FUS suppressor inactive, TDP-43 yeast inh inactive and aSyn rescue inactive.
NC(=O)/C(=N\OC(=O)c1ccco1)c1nc(-c2ccc(Br)cc2)cs1 was read as Abeta yeast res inactive, PTAP TSG101 blk inactive, TDP-43 yeast inh 16µM and aSyn rescue inactive.
Screening CC(=O)c1cccc(NC(=O)c2ccccc2N(C)S(=O)(=O)c2ccc(C)cc2)c1 returned Abeta yeast res inactive, PTAP TSG101 blk inactive, FUS suppressor inactive, TDP-43 yeast inh inactive and aSyn rescue inactive.
Screening Cc1ccc(C)c(NC(=O)c2cccc3c2-c2ccccc2C3=O)c1 returned FUS suppressor inactive.
O=C(Nc1nc(-c2ccccn2)cs1)c1ccc(Cl)s1 was read as Abeta yeast res inactive, PTAP TSG101 blk inactive, FUS suppressor inactive, TDP-43 yeast inh inconclusive and aSyn rescue inactive.
Screening O=C(c1cc(-c2ccc(O)cc2)on1)N1CCN(c2ccc(F)cc2)CC1 returned Abeta yeast res inconclusive, PTAP TSG101 blk inactive, FUS suppressor inactive, TDP-43 yeast inh 15.8µM and aSyn rescue inactive.
For CCCS(=O)(=O)N1CC(=O)N(c2cc(C)cc(C)c2)C(C)(C(=O)NC2CCCCCC2)C1 (configuration not stated) the results were Abeta yeast res inactive, FUS suppressor inactive and TDP-43 yeast inh inactive.
For CC1CCCN(CCOCCOc2ccc(Br)cc2Cl)C1 (configuration not stated) the results were Abeta yeast res inactive, PTAP TSG101 blk inactive, FUS suppressor inactive, TDP-43 yeast inh inactive and aSyn rescue inactive.
Screening CCc1cccc(NC(=S)N(CCN(C)C)C(C)c2ccncc2)c1 (configuration not stated) returned Abeta yeast res inactive, PTAP TSG101 blk inactive, FUS suppressor inactive, TDP-43 yeast inh inactive and aSyn rescue inactive.
For CC1Cc2nc(SCC(=O)N3CCN(c4ccccc4)CC3)n(CCc3ccccc3)c(=O)c2S1 (configuration not stated) the results were Abeta yeast res inactive, PTAP TSG101 blk inactive, FUS suppressor 14.1µM, TDP-43 yeast inh inconclusive and aSyn rescue inactive.
For CCSc1ncc(Cl)c(C(=O)N(Cc2ccc(N(C)C)cc2)Cc2ccco2)n1 the results were Abeta yeast res inactive, FUS suppressor inactive and TDP-43 yeast inh inactive.
Nc1ccccc1SC(CC(=O)c1ccccc1)c1cccc([N+](=O)[O-])c1 (configuration not stated) was read as Abeta yeast res inactive, FUS suppressor inactive, TDP-43 yeast inh 25.1µM and aSyn rescue inactive.
For CCCCCCCCN1C(=O)[C@H](CC(=O)NCCCCc2ccccc2)C[C@@]2(C(=O)OCC)CCCC=C12 the results were Abeta yeast res inactive, FUS suppressor inactive, TDP-43 yeast inh inactive and aSyn rescue inactive.
Cc1cccc(OCCCCn2nnc3sc4c(c3c2=O)CCC(C)C4)c1 (configuration not stated) was read as Abeta yeast res inactive, FUS suppressor inactive and TDP-43 yeast inh inactive.
Screening O=C(Nc1sc2c(c1C(=O)NCc1ccccc1)CCCC2)c1cc(=O)c2cc(Cl)ccc2o1 returned Abeta yeast res inactive, FUS suppressor inactive and TDP-43 yeast inh inactive.
O=C1C(=Cc2ccccn2)CCc2ccccc21 was read as Abeta yeast res inactive, FUS suppressor inactive, TDP-43 yeast inh 18µM and aSyn rescue inactive.
For Cc1ccccc1NC(=O)c1ccc(F)c(S(=O)(=O)N(C)C2CCCCC2)c1 the results were Abeta yeast res inconclusive, FUS suppressor inconclusive and TDP-43 yeast inh 15.8µM.
